Measurements reported in PubChem BioAssay (Tox21).
Inconclusive results are not listed. The source made the active and inactive calls. Unless noted, calls follow the shape of the full dose curve.

Legend:
[1] = qHTS assay to identify small molecule agonists of the vitamin D receptor (VDR) signaling pathway - cell viability counter screen (AID 743224; active = well fitted curve in the direction sought with a large enough effect in the repeat runs; an effect the other way counts as inactive or inconclusive; also: series mostly up to about 63 µM; % is scaled to controls: 0 for no effect and ±100 for the full control effect; nearly all actives have a fitted effect of over 50% in size)
Outline: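 Counter screen for cytotoxicity: VDR-bla cells at 2,000 cells/well, 16 h compound exposure, then CellTiter-Glo luminescence after the beta-lactamase measurement.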

[2] = qHTS assay to identify small molecule antagonists of the vitamin D receptor (VDR) signaling pathway - cell viability counter screen (AID 743225; active = well fitted curve in the direction sought with a large enough effect in the repeat runs; an effect the other way counts as inactive or inconclusive; also: % is scaled to controls: 0 for no effect and ±100 for the full control effect; nearly all actives have a fitted effect of over 50% in size)
Outline: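 Cytotoxicity toward the VDR-bla HEK 293T line was scored by ATP-based CellTiter-Glo luminescence, read in the wells already used for the beta-lactamase readout after 16 h compound treatment under 3 nM 1-alpha,25-dihydroxyvitamin D3 stimulation.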

[3] = qHTS assay to identify small molecule agonists of the NFkB signaling pathway (AID 1159509; active = well fitted curve in the direction sought with a large enough effect in the signal ratio in the repeat runs, not every such curve was filed as active; the % refers to the signal ratio; also: series mostly up to about 61 µM; % is scaled to controls: 0 for no effect and ±100 for the full control effect)
Outline: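 Readout: FRET fluorescence, 405 nm excitation, 460/530 nm emission; beta-lactamase expression disrupts FRET. Cells: ME-180 stably carrying NF-kB-driven bla reporter. Compound exposure 5 hr, 37 C, 5% CO2.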

[4] = qHTS assay to identify small molecule agonists of the NFkB signaling pathway - cell viability counter screen (AID 1159515); also: series mostly up to about 61 µM; % is scaled to controls: 0 for no effect and ±100 for the full control effect; nearly all actives have a fitted effect of over 55% in size
Outline: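 Counter screen run alongside the NFkB-bla agonist assay: ME-180 reporter cells exposed to compounds for 5 hr, then lysed with CellTiter-Glo in the same wells. Luminescence, read after 30 min, reflects viable cells.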

[5] = qHTS assay to identify small molecule agonists of the endoplasmic reticulum stress response signaling pathway (AID 1159516; active = well fitted activation curve with a large enough effect in the signal ratio in the repeat runs, not every such curve was filed as active; the % refers to the signal ratio; also: % is scaled to controls: 0 for no effect and ±100 for the full control effect)
Outline: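 For this screen, HeLa cells stably carrying beta-lactamase under the ER stress response element received test compounds, positive controls or DMSO for 5 hr at 37 C; B/G FRET substrate was then added and dual-wavelength emission recorded.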

[6] = qHTS assay to identify small molecule agonists of the endoplasmic reticulum stress response signaling pathway - cell viability counter screen (AID 1159517); also: series mostly up to about 61 µM; % is scaled to controls: 0 for no effect and ±100 for the full control effect; nearly all actives have a fitted effect of over 50% in size
Outline: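 Cytotoxicity of test compounds toward ESRE-bla HeLa cells was assessed after 5 hr exposure. The luminescent CellTiter-Glo signal was measured 30 min after reagent addition.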

[7] = qHTS assay to identify small molecule antagonists of the retinoid-related orphan receptor gamma (ROR-gamma) signaling pathway - cell viability counter screen (AID 1159520; active = well fitted curve in the direction sought with a large enough effect in the repeat runs; an effect the other way counts as inactive or inconclusive; also: % is scaled to controls: 0 for no effect and ±100 for the full control effect; nearly all actives have a fitted effect of over 50% in size)
Outline: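 Tet-on ROR gamma CHO cells (1,000/well) were plated 4 hr, given compounds in DMSO for 2 hr at 37 C, then induced with 1 uM final doxycycline for 16 hr. Viability was read as ATP by CellTiter-Glo luminescence after 30 min.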

[8] = qHTS assay to identify small molecule agonists of the AP-1 signaling pathway - cell viability counter screen (AID 1159525); also: nearly all actives have a fitted effect of over 55% in size
Outline: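 Each titration point was normalised to DMSO and tetra n-octyl ammonium bromide controls. The read was Cell Titer Glo luminescence after 30 min at RT, following 5 h compound exposure of ME-180 AP-1-bla cells at 37 °C.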

[9] = qHTS assay to identify small molecule agonists of the AP-1 signaling pathway (AID 1159526); also: % is scaled to controls: 0 for no effect and ±100 for the full control effect
[10] = biological target: Nuclear receptor ROR-gamma (Homo sapiens) (UniProt P51449); experiment: qHTS assay to identify small molecule antagonists of the retinoid-related orphan receptor gamma (ROR-gamma) signaling pathway (AID 1159521; active = well fitted curve in the direction sought with a large enough effect in the repeat runs; an effect the other way counts as inactive or inconclusive)
Outline: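 Readout: ONE-Glo luciferase luminescence, 30 min at room temperature. System: Tet-on RORγ CHO, RORE-LUC. Sequence: compound 2 h, doxycycline 1 uM final, 16 h at 37 C.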

Cc1[nH]c(=O)c(C#N)cc1-c1ccc2nccn2c1
inactive: Potency [1] | Potency [2] | outcome [3] | outcome [4] | outcome [5] | outcome [6] | outcome [7] | Potency [8] | outcome [9]

C[N+](C)(C)CC(O)CC(=O)[O-] (stereo not given)
inactive: Potency [1] | Potency [2] | outcome [3] | outcome [4] | outcome [5] | outcome [6] | outcome [7] | Potency [8] | outcome [9]

CCCCOCCOCCOCc1cc2c(cc1CCC)OCO2
inactive: Potency [1] | Potency [2] | outcome [3] | outcome [4] | outcome [5] | outcome [6] | outcome [7] | Potency [8] | outcome [9]

OC(CCN1CCCCC1)(c1ccccc1)C1CC2C=CC1C2 (stereo not given)
inactive: Potency [2] | outcome [3] | outcome [4] | outcome [5] | outcome [6] | outcome [7] | Potency [8] | outcome [9]

CCC(C)S (stereo not given)
inactive: activity change, negative = cytotoxicity [1] 8.62% [at 2.7 µM] | activation [3] 0.0323% [at 3.11 µM] | activity, negative = cytotoxic [4] 6.58% [at 3.12 µM] | activation [5] 2.07% [at 3.11 µM] | activity change, negative = cytotoxicity [6] 12.1% [at 3.11 µM] | activity change, negative = inhibition [10] 4.64% [at 3.27 µM] | viability change, negative = cytotoxic [8] 5.51% [at 2.72 µM] | activation [9] -2.17% [at 2.72 µM]

CCCC(=O)O[C@]1(C(=O)CO)CC[C@H]2[C@@H]3CCC4=CC(=O)CC[C@]4(C)[C@H]3[C@@H](O)C[C@@]21C
inactive: Potency [1] | Potency [2] | outcome [3] | outcome [4] | outcome [5] | outcome [6] | outcome [7] | Potency [8] | outcome [9]

CN(C)CCCSc1ccccc1NC(=O)/C=C/c1ccccc1
inactive: Potency [1] | Potency [2] | outcome [3] | outcome [4] | outcome [5] | outcome [6] | outcome [7] | Potency [8] | outcome [9]

O=c1cc(-c2ccccc2)oc2ccccc12
inactive: Potency [1] | Potency [2] | outcome [3] | outcome [4] | outcome [5] | outcome [6] | outcome [7] | Potency [8] | outcome [9]

CCO[Si](CCC1CCC2OC2C1)(OCC)OCC (stereo not given)
inactive: Potency [1] | Potency [2] | outcome [3] | outcome [4] | outcome [5] | outcome [6] | outcome [7] | Potency [8] | outcome [9]

CC(C(=O)O)c1ccc(CC2CCCC2=O)cc1 (stereo not given)
inactive: Potency [1] | Potency [2] | outcome [3] | outcome [4] | outcome [5] | outcome [6] | Potency [10] | Potency [8] | outcome [9]

CCc1cccc2c(CCO)c[nH]c12
inactive: Potency [1] | Potency [2] | outcome [3] | outcome [4] | outcome [5] | outcome [6] | Potency [10] | Potency [8] | outcome [9]

Nc1c2c(nc3ccccc13)CCCC2O (stereo not given)
inactive: Potency [1] | Potency [2] | outcome [3] | outcome [4] | outcome [5] | outcome [6] | Potency [10] | Potency [8] | outcome [9]

Cc1ccc(=O)n(-c2ccccc2)c1
inactive: Potency [1] | Potency [2] | outcome [3] | outcome [4] | outcome [5] | outcome [6] | Potency [10] | Potency [8] | outcome [9]

C[C@](N)(Cc1ccc(O)cc1)C(=O)O
inactive: activity change, negative = cytotoxicity [1] -0.278% [at 5.95 µM] | viability change, negative = cytotoxic [2] 4.51% [at 6.95 µM] | activation [3] 0.267% [at 6.95 µM] | activity, negative = cytotoxic [4] 2.4% [at 6.95 µM] | activation [5] 0.0819% [at 6.95 µM] | activity change, negative = cytotoxicity [6] -6.6% [at 6.95 µM] | activity change, negative = inhibition [10] 10.5% [at 8.39 µM] | viability change, negative = cytotoxic [8] 6.35% [at 6.97 µM] | activation [9] -6.83% [at 6.97 µM]

NC(=O)Nc1ccccc1
inactive: Potency [1] | Potency [2] | outcome [3] | outcome [4] | outcome [5] | outcome [6] | Potency [10] | Potency [8] | outcome [9]

CC(C)(O)C(=O)c1ccccc1
inactive: Potency [1] | outcome [3] | outcome [4] | outcome [5] | outcome [6] | Potency [10] | Potency [8] | outcome [9]

CC(NC(CCc1ccccc1)C(=O)O)C(=O)N1C(=O)N(C)CC1C(=O)O (stereo not given)
inactive: Potency [1] | Potency [2] | outcome [3] | outcome [4] | outcome [5] | outcome [6] | Potency [10] | Potency [8] | outcome [9]

O=C1NC(=O)[C@@]2(CCOc3ccc(F)cc32)N1
inactive: Potency [1] | outcome [3] | outcome [4] | outcome [5] | outcome [6] | Potency [10] | Potency [8] | outcome [9]

OC[C@]1(O)OC[C@@H](O)[C@H](O)[C@@H]1O
inactive: Potency [1] | Potency [2] | outcome [3] | outcome [4] | outcome [5] | outcome [6] | Potency [10] | Potency [8] | outcome [9]

CCOC(=O)CC(C)=O
inactive: Potency [1] | Potency [2] | outcome [4] | outcome [5] | outcome [6] | outcome [7] | Potency [8] | outcome [9]

O=C[C@H](O)[C@@H](O)[C@H](O)[C@H](O)CO
inactive: Potency [1] | outcome [4] | outcome [5] | outcome [6] | outcome [7] | Potency [8] | outcome [9]

O=C(O)CCCc1ccccc1
inactive: Potency [1] | Potency [2] | outcome [3] | outcome [4] | outcome [5] | outcome [6] | Potency [10] | Potency [8] | outcome [9]

O=c1cc(CO)occ1O
inactive: Potency [1] | Potency [2] | outcome [3] | outcome [4] | outcome [5] | outcome [6] | Potency [10] | Potency [8] | outcome [9]

C=CCOCC(CC)(CO)COCC=C
inactive: Potency [1] | Potency [2] | outcome [3] | outcome [4] | outcome [5] | outcome [6] | Potency [10] | Potency [8] | outcome [9]

O=C(O)CN(CCOCCOCCN(CC(=O)O)CC(=O)O)CC(=O)O
inactive: activity change, negative = cytotoxicity [1] 7.18% [at 0.55 µM] | viability change, negative = cytotoxic [2] 0.79% [at 0.628 µM] | activation [3] -0.0067% [at 0.628 µM] | activity, negative = cytotoxic [4] 7.66% [at 0.628 µM] | activation [5] 0.191% [at 0.628 µM] | activity change, negative = cytotoxicity [6] 11.3% [at 0.628 µM] | viability change, negative = cytotoxic [8] -1.21% [at 0.29 µM] | activation [9] -6.2% [at 0.29 µM]

CS(=O)(=O)O
inactive: Potency [1] | Potency [2] | outcome [3] | outcome [4] | outcome [5] | outcome [6] | Potency [10] | Potency [8] | outcome [9]

O=C1CC2CC1C1CCCC21 (stereo not given)
inactive: Potency [1] | outcome [3] | outcome [4] | outcome [5] | outcome [6] | Potency [10] | Potency [8] | outcome [9]

Nc1c[n+](N2CCOCC2)no1
inactive: Potency [1] | Potency [2] | outcome [3] | outcome [4] | outcome [5] | outcome [6] | Potency [10] | Potency [8] | outcome [9]

NC(=O)c1ccc([N+](=O)[O-])cc1
inactive: Potency [1] | Potency [2] | outcome [3] | outcome [4] | outcome [5] | outcome [6] | Potency [10] | Potency [8] | outcome [9]

CC/C=C\CC/C=C/CO
inactive: Potency [1] | Potency [2] | outcome [4] | outcome [5] | outcome [6] | outcome [7] | Potency [10] | Potency [8] | outcome [9]

CCC(=O)OC(C)c1ccccc1 (stereo not given)
inactive: Potency [1] | Potency [2] | outcome [3] | outcome [4] | outcome [5] | outcome [6] | Potency [10] | Potency [8] | outcome [9]

Nc1cc(=O)[nH]c(N)n1
inactive: Potency [1] | outcome [3] | outcome [4] | outcome [5] | outcome [6] | Potency [10] | Potency [8] | outcome [9]

CCN(CC)CCNC(=O)c1cc(S(C)(=O)=O)ccc1OC
inactive: Potency [1] | outcome [3] | outcome [4] | outcome [5] | outcome [6] | Potency [8] | outcome [9]

CC(=O)OCC(=O)[C@@]1(O)CC[C@H]2[C@@H]3CCC4=CC(=O)CC[C@]4(C)[C@H]3C(=O)C[C@@]21C
inactive: Potency [1] | Potency [2] | outcome [4] | outcome [5] | outcome [6] | Potency [10] | Potency [8] | outcome [9]

CCC=O
inactive: Potency [1] | Potency [2] | outcome [3] | outcome [4] | outcome [5] | outcome [6] | Potency [10] | Potency [8] | outcome [9]

CC(C)NCC(O)c1ccc(NS(C)(=O)=O)cc1 (stereo not given)
inactive: Potency [1] | Potency [2] | outcome [3] | outcome [4] | outcome [5] | outcome [6] | Potency [10] | Potency [8] | outcome [9]

CN1C(=O)N(C)C(O)C1O (stereo not given)
inactive: Potency [1] | outcome [3] | outcome [4] | outcome [5] | outcome [6] | Potency [10] | Potency [8] | outcome [9]

O=[N+]([O-])c1ccc(F)cc1F
inactive: Potency [1] | Potency [2] | outcome [3] | outcome [4] | outcome [5] | outcome [6] | Potency [10] | Potency [8] | outcome [9]

c1ccc([C@H]2CN3CCSC3=N2)cc1
inactive: Potency [1] | Potency [2] | outcome [3] | outcome [4] | outcome [5] | outcome [6] | Potency [10] | Potency [8] | outcome [9]

CC(C[N+](C)(C)C)OC(N)=O (stereo not given)
inactive: Potency [1] | Potency [2] | outcome [3] | outcome [4] | outcome [5] | outcome [6] | Potency [8] | outcome [9]

CCO/C([O-])=N/c1c[n+](N2CCOCC2)no1
inactive: Potency [1] | outcome [3] | outcome [4] | outcome [5] | outcome [6] | Potency [10] | Potency [8] | outcome [9]

O=c1n(CCO)c(=O)n(CCO)c(=O)n1CCO
inactive: Potency [1] | Potency [2] | outcome [3] | outcome [4] | outcome [5] | outcome [6] | Potency [10] | Potency [8] | outcome [9]

c1ccc(CC2=NCCN2)cc1
inactive: Potency [1] | Potency [2] | outcome [3] | outcome [4] | outcome [5] | outcome [6] | Potency [10] | Potency [8] | outcome [9]

Cc1ccc(Cl)cc1Cl
inactive: Potency [1] | Potency [2] | outcome [3] | outcome [4] | outcome [5] | outcome [6] | Potency [10] | Potency [8] | outcome [9]
